In all, about 1,400 compounds went through this assay and about 140 (10%) were called active.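 How the source made its calls: active means Half-maximal inhibitory dose from the fit at or below ten times the top valid tested dose; inconclusive means Invalid fit, or flat curve showing 30 to 70% inhibition; inactive means the rest.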 A selection follows. Results with a measured potency or affinity are listed apart.
biological target: Lysine-specific demethylase 4C (Homo sapiens) (UniProt Q9H3R0); experiment: inhibition of JMJD2C H3K9me3 demethylation – biochemical, DELFIA europium, cherry-picked samples, dose response (AID 488835); conditions: GST-JMJD2C(1-420); series mostly up to 6 µM;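 further: signal is the H3K9me2 demethylation product detected by a dimethyl-specific antibody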
Sequence (Q9H3R0 1-420 limits assumed): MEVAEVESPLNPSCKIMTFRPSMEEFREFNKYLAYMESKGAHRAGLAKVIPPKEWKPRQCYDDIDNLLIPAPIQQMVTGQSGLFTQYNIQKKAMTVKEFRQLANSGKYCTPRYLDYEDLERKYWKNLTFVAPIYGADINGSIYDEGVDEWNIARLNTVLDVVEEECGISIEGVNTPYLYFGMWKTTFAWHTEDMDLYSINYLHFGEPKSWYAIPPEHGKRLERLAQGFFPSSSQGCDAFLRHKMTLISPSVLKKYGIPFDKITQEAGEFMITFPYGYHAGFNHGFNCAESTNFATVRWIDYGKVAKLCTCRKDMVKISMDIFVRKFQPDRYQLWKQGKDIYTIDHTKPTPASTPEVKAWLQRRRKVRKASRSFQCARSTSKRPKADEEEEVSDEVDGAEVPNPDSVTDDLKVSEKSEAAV

Row | Compound | outcome
1 | CSc1nsc(SCC(=O)Nc2c(C)n(C)n(-c3ccccc3)c2=O)n1 | inactive
2 | O=C(NNC(=O)c1ccc(SCC2CCCO2)c([N+](=O)[O-])c1)c1ccc(Cl)c([N+](=O)[O-])c1 (centres undefined) | inactive
3 | CCCCC(=O)NC(NC(=S)N1CCOCC1)C(Cl)(Cl)Cl (centres undefined) | inactive
4 | O=C(Nc1ccc(-c2nc3ncccc3o2)cc1)c1ccc(Br)o1 | inactive
5 | CC(C)(C)n1nc2c(c1NC(=O)c1ccc(Br)o1)CS(=O)C2 (centres undefined) | inactive
6 | COc1ccc(S(=O)(=O)Nc2ccc3c(c2)C(=O)N([C@H](C)CO)C[C@H](C)[C@@H](CN(C)S(=O)(=O)c2c(C)noc2C)O3)cc1 | inactive
7 | COC(=O)CN1C(=O)[C@H]2[C@@H](/C=C/c3ccccc3)N3C(=O)CN(Cc4ccccn4)C(=O)[C@@]3(Cc3ccccc3)[C@H]2C1=O | inactive
8 | COC(=O)c1ccc(/C=C/c2c(-c3ccc(OC)cc3)sc3ccccc23)cc1 | inactive
9 | COc1ccc2c(C(=O)CN3CCN(c4ccccc4)CC3)c[nH]c2c1 | inactive
10 | Cc1noc(C)c1C(=O)Nc1ccc2ccccc2c1 | inactive
11 | Cc1noc(C)c1NC(=O)N(C)C[C@H]1Oc2ccc(NC(=O)CCC(F)(F)F)cc2C(=O)N([C@H](C)CO)C[C@@H]1C | inactive
12 | Fc1ccccc1OCCCCn1cncn1 | inactive
13 | CC(C)=CCN1CCN(Cc2cn[nH]c2C2CCCCC2)CC1CCO (centres undefined) | inactive
14 | O=C(C[C@H]1C/C=C/CC[C@@H](Cc2ccc(F)cc2)C(=O)O[C@@H](c2ccccc2)CNC1=O)NCCO | inactive
15 | CCOC(=O)C1CCN(S(=O)(=O)c2cc3c4c(c2)C(C)C(=O)N4CCC3)CC1 (centres undefined) | inactive
16 | CCn1nc(C(=O)NNC(=O)COc2ccc(OC)cc2)c2ccccc2c1=O | inactive
17 | COc1ccc(NC(=O)NCCCCc2ccccc2)c(OC)c1 | inactive
18 | O=c1nc(SCc2cccc(C(F)(F)F)c2)nc2ccccn12 | inactive
19 | Cc1cccc(NC(=S)N(CCN2CCOCC2)Cc2cc3cc4c(cc3[nH]c2=O)OCO4)c1 | inactive
20 | CNc1nc2c(c(=O)[nH]c(=O)n2C)n1CCCc1ccccc1 | inactive
21 | CCCCn1c(=O)[nH]c(=O)c2c1nc(-c1cc(Cl)c(OC)c(OC)c1)n2C | inactive
22 | CCOC(=O)Cn1nc(C)c2c1CCCC2=O | inactive
23 | CCC(NS(=O)(=O)c1cccs1)c1ccc(C)cc1 (centres undefined) | inactive
24 | O=S1(=O)CCC(N=Nc2c(O)n(Cc3ccccc3)c3ccccc23)C1 (centres undefined) | inactive
25 | Cc1ccccc1Cn1c2ccccc2c2cn[nH]c(=O)c21 | inactive
26 | C[C@H](N)c1nnc(SCC(=O)N(C)C)o1 | inactive

Row | Compound | outcome
27 | COc1ccc(CCNC(=O)CSCc2n[nH]c(=O)[nH]2)cc1OC | inactive
28 | CCOc1ccccc1Nc1ncnc2ccccc12 | inactive
29 | CCOC(=O)c1csc(N/N=C2\CCc3ccccc32)n1 | inactive
30 | COc1ccc(/C=N/N=C2\CC3CCC2(C)C3(C)C)cc1O (centres undefined) | inactive
31 | Cc1cc(C)c(NC(=O)CS(=O)CC(=O)Nc2ccc(F)cc2F)c(C)c1 (centres undefined) | inactive
32 | Cc1cccc2c1-c1sc(C(=O)Nc3cccc([N+](=O)[O-])c3C)cc1CO2 | inactive
33 | Fc1cccc(F)c1/C=N/N1CCOCC1 | inactive
34 | COc1cccc(CSc2nnc(C(F)(F)F)n2Cc2ccc(F)cc2)c1 | inactive
35 | O=C1CCCC2=C1C(c1ccc(OS(=O)(=O)c3ccc(Cl)cc3)cc1)C1=C(CCCC1=O)O2 | inactive
36 | O=C1c2ccc([N+](=O)[O-])cc2C(=O)N1Cc1cccnc1 | inactive
37 | COc1ccc(CCNC(=O)c2ccc(N3CCCCS3(=O)=O)cc2)cc1OC | inactive
38 | O=C(NCCCN1CCCC1=O)c1cc(-c2cccnc2)nc2ccc(Cl)cc12 | inactive
39 | CCCC(=O)NC(c1cccs1)c1cc(Cl)c2cccnc2c1O (centres undefined) | inactive
40 | COc1ccc(CN2CCNC(=O)C2CC(=O)NCc2csc(C(C)C)n2)c(OC)c1 (centres undefined) | inactive
41 | Cc1ccc(C2=[N+]([O-])C(C)(C)CC2)cc1 | inactive
42 | O=C(/C=C/c1cccs1)NC1CCS(=O)(=O)C1 (centres undefined) | inactive
43 | CCOC(=O)c1c(NC(=O)C2CCCO2)sc2c1CCC2 (centres undefined) | inactive
44 | CC(C)(C)NC(=O)C1CCN(C(=O)c2ccc(Br)cc2)CC1 | inactive
45 | CC1=C(C#N)C(Nc2ccc(C)cn2)(C(F)(F)F)C(=O)N1 (centres undefined) | inactive
46 | Cc1ccccc1C(=O)Nc1ccccc1C(=O)NC1CC1 | inactive
47 | Cc1csc(SCC(=O)Nc2ccccc2C)n1 | inactive
48 | N/C(=N\NC(=O)c1ccc(Cl)cc1)c1cnccn1 | inactive
49 | CCCc1c(NC(=O)Nc2ccc(F)cc2)cnn1-c1ccccc1 | inactive
50 | CC1CCN(c2ccc3c(c2)S(=O)(=O)c2cccc(C(=O)NC4CC4)c2C3=O)CC1 | inactive
51 | CCOC(=O)CCC(=O)NCc1ccc2c(c1)cc(C)n2C | inactive
52 | CCN(c1ccc(NC(=O)CCNC(=O)c2ccco2)cc1)C(C)C | inactive

Row | Compound | outcome
53 | Cc1c(C2Nc3ccccc3NC3=C2C(=O)CC(C)(C)C3)cnn1C (centres undefined) | inactive
54 | CCOc1cccc(SCc2noc(C(=O)NC(C)C)c2C(=O)O)c1 | inactive
55 | Cc1sc2ncnc(NCCCO)c2c1C | inactive
56 | Cc1sc2c(c1C)C(=O)/C(=C\Nc1ccccn1)S(=O)(=O)N2C | inactive
57 | CCN(C[C@H]1N[C@@](Cc2ccccc2)(C(=O)OC)[C@H]2C(=O)N(Cc3ccccc3)C(=O)[C@@H]12)S(=O)(=O)c1ccccc1 | inactive
58 | CCN(C[C@H]1N[C@@](CC)(C(=O)OC)[C@H]2C(=O)N(C)C(=O)[C@@H]12)S(=O)(=O)c1ccc(C(F)(F)F)cc1 | inactive
59 | Cc1ccc(-n2c3nc(=O)[nH]c(=O)c-3cc3c(C)nn(-c4ccccc4)c32)c(C)c1 | inactive
60 | O=C1CC2C(=O)NCCN2C(=NC(=O)c2ccccc2)N1 (centres undefined) | inactive
61 | CCSc1nnc(-c2cccc(S(=O)(=O)N(CC)CC)c2)n1Cc1ccccc1 | inactive
62 | Cc1ccc(-c2csc3nc(C)n(-n4c(C)ccc4C)c(=O)c23)o1 | inactive
63 | CN(C)CCOc1ccc(-c2c(-c3ccccc3)sc3ccccc23)cc1 | inactive
64 | Fc1ccc(-c2csc(Nc3ccccn3)n2)cc1 | inactive
65 | COc1ccc(-c2n[nH]c(=S)n2C2CCCCC2)cc1 | inactive
66 | NC(=O)C1CCN(c2nc(-c3ccc4c(c3)OCCO4)cs2)CC1 | inactive
67 | COc1ccc(OC)c(Nc2nc(-c3cccs3)cs2)c1 | inactive
68 | Cc1nc(-c2ccc(C(=O)N3CCCC3)cc2)cs1 | inactive
69 | OCC1=C[C@@H](O)[C@@H]2C=CO[C@@H](O[C@@H]3O[C@H](CO)[C@@H](O)[C@H](O)[C@H]3O)[C@H]12 | inactive
70 | COc1ccc2[nH]c(=O)c(CN(CCCN(C)C)C(=O)Nc3ccc(F)cc3)cc2c1 | inactive
71 | N#Cc1ccc(OCC(=O)Nc2ccccc2NS(=O)(=O)c2cccs2)cc1 | inactive
72 | CC(=O)C[C@@H](O)CC(=O)[C@H]1OC(=O)[C@H](C)C/C=C\Cc2ccccc21 | inactive
73 | Cc1cccc(C)c1NC1=NC(=S)N(c2ccc(C(=O)O)cc2)C12CCCCC2 | inactive
74 | O=C(COc1ccc(Cl)cc1)NCCCn1ccnc1 | inactive
75 | O=C(OCCCOC(=O)c1ccc(Br)o1)c1ccc(Br)o1 | inactive
76 | CN(C)S(=O)(=O)c1ccc(N2CCCC2)c(C(=O)Nc2nc3ccc(F)cc3s2)c1 | inactive
77 | COc1ccc2cc(Br)ccc2c1CC(=O)NCCCN1CCOCC1 | inactive
78 | CSCCC(NS(=O)(=O)c1ccc2ccccc2c1)C(=O)O (centres undefined) | inactive

Row | Compound | outcome
79 | Cn1c(=O)[nH]c(=O)c2[nH]c(NCCCN3CCOCC3)nc21 | inactive
80 | CCOC(=O)N1CCN(c2ccc(F)cc2[N+](=O)[O-])CC1 | inactive
81 | NC(=O)CC(NC(=S)NCc1ccccc1)C(=O)O (centres undefined) | inactive
82 | O=C(c1ccc2c(c1)OCO2)N1CCCN(C(=O)c2ccc3c(c2)OCO3)CC1 | inactive
83 | COc1ccc(CC(=O)Nc2ccc(/C(C)=N/NC(=O)c3cccc([N+](=O)[O-])c3)cc2)cc1 | inactive
84 | O=C(NCC(=O)N1CCCCC1)c1sc2ccccc2c1Cl | inactive
85 | c1cc2c(cc1C1CCCCC1)c1c3n2CCCNC3CCC1 (centres undefined) | inactive
86 | COC(=O)c1cc(S(=O)(=O)NCCCN2CCCC2=O)cn1C | inactive
87 | O=[N+]([O-])c1ccc(N2CCN(S(=O)(=O)c3ccc(Cl)cc3)CC2)cc1NCc1cccnc1 | inactive
88 | C=CCNC(=O)c1ccc(S(=O)(=O)CC)c(Cl)c1Cl | inactive
89 | COC(=O)C1CCN(C(=O)COC(=O)COc2ccc(C#N)cc2)CC1 | inactive
90 | COc1cccc(NC(=S)/C(=C(\[O-])c2ccc(C)c([N+](=O)[O-])c2)[n+]2ccccc2)c1 | inactive
91 | Cn1nnnc1SCC(=O)NCC(=O)c1ccccc1 | inactive
92 | O=C(CSc1nnc(CNC(=O)c2cccs2)o1)c1ccccc1 | inactive
93 | NCc1nc(-c2ccc(Cl)cc2)no1 | inactive
94 | CCS(=O)(=O)Nc1ccc(C2=NN(C(=O)c3ccco3)C(c3ccc(C)cc3)C2)cc1 (centres undefined) | inactive
95 | CC(CN1CCCC1)OC(=O)COc1ccccc1 (centres undefined) | inactive
96 | COc1ccc(C(=O)NC2CC3CCCC(C2)N3Cc2ccccc2)cc1 (centres undefined) | inactive
97 | O=C(NC1CCN(S(=O)(=O)c2ccc(F)cc2)CC1)c1ccc(F)cc1 | inactive
98 | CCN(CC)S(=O)(=O)c1ccc(N2CCOCC2)c(NC(=O)c2ccc3c(c2)OCCO3)c1 | inactive
99 | Oc1ccccc1N1CCN(C(=S)NCc2ccccc2)CC1 | inactive
100 | O=C(O)CCNc1ccc2c(c1)OCCO2 | inactive
101 | COc1ccc(S(=O)(=O)Nc2cccc3c2O[C@H](CN(C)Cc2ccc(C(=O)O)cc2)[C@@H](C)CN([C@H](C)CO)C3=O)cc1 | inactive
102 | CC(C)(C)C1CCc2[nH]c3ccccc3c(=O)c2C1 (centres undefined) | inactive
103 | Cc1cc(=O)[nH]c(SCC(=O)Nc2ncc(S(=O)(=O)c3ccc([N+](=O)[O-])cc3)s2)n1 | inactive
104 | CCn1c(=O)c(C(=O)NCCc2ccc(Cl)cc2)c(O)c2ccccc21 | inactive

Reference: PubChem BioAssay AID488835 (Broad Institute, 2010)
